“And” between values parts separate entries of the source, which are not always exact repeats. Equal values may be shown once. Among all 5,500 compounds or so, about 2,000 (36%) were called active. Not shown: some 18% with an inconclusive outcome. Cut-off read from the data, not from the text of the source: active = normalized growth mostly below about 0.91 (no sharp cut-off); inconclusive = no clear call, values can overlap the other calls; inactive = mostly above about 0.92. This is one part of the list.
Experiment: chemical genetic growth profiling, strain panel (AID 1159580);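 note: tested at 20 µM; growth read once vehicle control cultures reached saturation at 30 °C; 1 = growth at the plate median or of vehicle wells; lower values mean less growth of the strain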
Conditions: S. cerevisiae deletion strains, growth OD

Measured: normalized growth

Clc1ccc(C(c2ccccc2Cl)C(Cl)Cl)cc1 (centres undefined)
inactive: locus YAL013W, strain DEP1, hits give low values 0.997 | locus YAL021C, strain ccr4, hits give low values 1.07 | locus YAL026C, strain drs2, hits give low values 0.943 | locus YAL030W, strain snc1, hits give low values 0.94 | locus YAL040C, strain CLN3, hits give low values 1 | locus YBL061C, strain skt5, hits give low values 0.948 | locus YBR009C, strain hhf1, hits give low values 0.928 | locus YBR021W, strain FUR4, hits give low values 0.949 | locus YBR023C, strain chs3, hits give low values 0.973 | locus YBR171W, strain sec66, hits give low values 0.941 | locus YBR229C, strain ROT2, hits give low values 0.998 | locus YBR231C, strain swc5, hits give low values 0.964 | locus YBR279W, strain paf1, hits give low values 0.987 | locus YCL011C, strain gbp2, hits give low values 0.918 | locus YCL016C, strain dcc1, hits give low values 0.97 | locus YCL029C, strain bik1, hits give low values 0.986 | locus YCL061C, strain MRC1 (second series), hits give low values 1.01 | locus YCL069W, strain vba3, hits give low values 0.982 | locus YCR088W, strain abp1, hits give low values 0.988 | locus YDL005C, strain med2, hits give low values 0.967 | locus YDL035C, strain GPR1, hits give low values 1 | locus YDL040C, strain nat1, hits give low values 0.989 | locus YDL074C, strain BRE1, hits give low values 0.956 | locus YDL101C, strain DUN1, hits give low values 1 | locus YDL134C, strain PPH21, hits give low values 0.993 | locus YDL185W, strain tfp1, hits give low values 0.984 | locus YDL192W, strain arf1, hits give low values 0.989 | locus YDR001C, strain nth1, hits give low values 0.981 | locus YDR069C, strain doa4, hits give low values 0.915 | locus YDR101C, strain arx1, hits give low values 0.987 | locus YDR137W, strain rgp1, hits give low values 0.932 | locus YDR150W, strain NUM1, hits give low values 1.02 | locus YDR159W, strain sac3, hits give low values 1 | locus YDR162C, strain NBP2, hits give low values 1.02 | locus YDR195W, strain ref2 1.06 | locus YDR297W, strain sur2, hits give low values 0.956 | locus YDR318W, strain mcm21, hits give low values 0.985 | locus YDR334W, strain swr1, hits give low values 0.962 | locus YDR335W, strain msn5, hits give low values 0.967 | locus YDR363W, strain ESC2, hits give low values 1.01 | locus YDR388W, hits give low values 0.991 | locus YDR392W, strain spt3, hits give low values 0.869 | locus YDR502C, strain sam2, hits give low values 0.984 | locus YEL003W, strain gim4, hits give low values 0.969 | locus YEL037C, strain rad23, hits give low values 0.983 | locus YEL061C, strain CIN8 (second series), hits give low values 0.984 | locus YEL061C, strain CIN8, hits give low values 1 | locus YER015W, strain faa2, hits give low values 0.978 | locus YER016W, strain bim1, hits give low values 1.02 | locus YER110C, hits give low values 0.986 | locus YER111C, strain swi4, hits give low values 0.986 | locus YER155C, strain BEM2 (second series), hits give low values 0.96 | locus YER155C, strain BEM2, hits give low values 0.994 | locus YER167W, strain BCK2, hits give low values 1 | locus YFR010W, strain ubp6, hits give low values 0.942 | locus YGL078C, strain dbp3, hits give low values 0.99 | locus YGL086W, strain mad1, hits give low values 0.981 | locus YGL167C, strain pmr1, hits give low values 0.972 | locus YGL173C, strain kem1, hits give low values 0.936 | locus YGL227W, strain vid30, hits give low values 0.987 | locus YGL240W, strain doc1, hits give low values 0.925 | locus YGL248W, strain PDE1, hits give low values 0.993 | locus YGL253W, strain hxk2, hits give low values 0.977 | locus YGR078C, strain PAC10, hits give low values 0.987 and 0.999 | locus YGR135W, strain pre9, hits give low values 0.968 | locus YGR229C, strain SMI1, hits give low values 0.978 and 1.01 | locus YGR252W, strain gcn5, hits give low values 0.874 | locus YHR013C, strain ard1, hits give low values 1.11 | locus YHR027C, strain rpn1, hits give low values 0.982 | locus YHR030C, strain SLT2, hits give low values 0.985 and 0.893 | locus YHR079C, strain IRE1 (second series), hits give low values 0.983 | locus YHR079C, strain IRE1, hits give low values 0.947 | locus YHR094C, strain hxt1, hits give low values 0.992 | locus YHR129C, strain ARP1, hits give low values 1 | locus YHR142W, strain chs7, hits give low values 0.919 | locus YHR200W, strain rpn10, hits give low values 0.98 | locus YIL066C, strain RNR3, hits give low values 0.963 | locus YIL073C, strain SPO22, hits give low values 0.952 | locus YIL125W, strain kgd1, hits give low values 0.998 | locus YIR030C, strain dcg1, hits give low values 0.99 | locus YJL092W, strain hpr5, hits give low values 0.961 | locus YJL095W, strain BCK1 (second series), hits give low values 0.973 | locus YJL095W, strain BCK1, hits give low values 1 and 0.933 | locus YJL115W, strain asf1, hits give low values 0.976 | locus YJL134W, strain LCB3, hits give low values 1 | locus YJL154C, strain vps35, hits give low values 0.978 | locus YJL164C, strain tpk1, hits give low values 0.95 | locus YJL168C, strain set2, hits give low values 0.988 | locus YJL187C, strain SWE1 (second series), hits give low values 0.997 | locus YJR043C, strain POL32, hits give low values 1
active: locus YCL061C, strain MRC1, hits give low values 0.907 | locus YER002W, strain NOP16, hits give low values 1.12 [resistant] | locus YJL129C, strain trk1, hits give low values 0.828 | locus YJL166W, strain qcr8, hits give low values 0.825

— PubChem BioAssay AID1159580 (chemical genetic matrix, 2015)
